Source: PubChem BioAssay
TGFb SMAD3 inh: inhibitors of TGF-b signaling; HepG2 CAGA-GFP TGF-b/SMAD3 reporter, GFP fluorescence, 18 h; TGF-beta stimulated, 500 pg/mL final; Potency, µM (doses to about 46.1 µM), without a hit: at the top dose activity, negative = inhibition, hits mostly inhibitors; actives 1.2% (n = 410,000); AID 588855; also: % is scaled to controls: 0 for no effect and ±100 for the full control effect; nearly all actives have a fitted effect of over 65% in size
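HEPG2 CAGA-GFP, 1000 cells/well; 2 h settle, 37 C; cpd via pin tool; TGF-b 500 pg/mL final; 18 h, 37 C; GFP imaging ex488/em500-530; %Activity normalised to -TGF-b and +DMSO controls; CRC fit, curve class.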
ATXN viability: cell viability loss in ATXN counter-screen. S2 cells (HEK-293 line with an ATXN2-luciferase reporter) viability, CellTiter-Fluor protease fluorescence, 24 h. Potency, µM (doses to about 56.7 µM), most hits filed as cytotoxic. actives 0.49% (n = 400,000). AID 651635; also: nearly all actives have a fitted effect of over 40% in size
ATXN2 expr inh: ATXN2 expression inhibition. HEK-293 ATXN2-luciferase reporter, luminescence, 24 h. Potency, µM (highest dose often 57 µM), inactives show top-dose activity change, negative = inhibition, usual class: inhibitors. actives 0.72% (n = 360,000); also: % is scaled to controls: 0 for no effect and ±100 for the full control effect; nearly all actives have a fitted effect of over 55% in size
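qHTS (up to 57 uM final) was run with 24 h compound exposure of reporter cells at 37 °C. Each well was multiplexed: SteadyGlo luminescence measured ATXN2-luciferase expression after a fluorogenic Gly-Phe-AFC viability readout (25 uM final).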
HT1080-NT tox: kills 2HG-producing HT-1080-NT fibrosarcoma cells | HT-1080-NT fibrosarcoma viability, CellTiter-Glo ATP luminescence, 48 h | Potency, µM (titrated, usually from 46.1 µM), without a hit: at the highest dose activity, negative = less viability, actives largely listed as cytotoxic | actives 1.6% (n = 360,000);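 also: NT is the 2HG producing partner of a matched IDH1 knockdown line; 0% = DMSO-treated cells and -100% = media-only wells without cells; nearly all actives have a fitted effect of over 55% in size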
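Viability by CellTiter-Glo luminescence after 48 h compound exposure at 37C of HT-1080-NT cells (750/well, RPMI, 5% FBS). % activity scaled between DMSO wells and medium-only wells, then curve-fitted and categorized by curve class.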
HepG2 tox: kills HepG2 cells in TGF-b inhibitor counter-screen | Potency, µM (top dose mostly 46.1 µM), inactives show at the highest dose activity change, negative = cytotoxicity, most hits filed as cytotoxic | actives 0.76% (n = 410,000) | HepG2 CAGA-GFP viability, ATP luminescence, 18 h | AID 588856
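HepG2 CAGA-GFP cells (1000/well, DMEM with 1% FBS) received compound, then TGF-beta at 500 pg/mL final, and were incubated 18 hours at 37 degrees C. Viability was read by CellTiter-Glo luminescence. Media-only wells were set as complete cell-killing and DMSO as no toxicity.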
HT1080 IDH1KD tx: toxicity to HT-1080 IDH1 knockdown cells (counter line) | HT-1080 IDH1 knockdown viability, ATP luminescence, 48 h | Potency, µM (titrated, usually from 46.1 µM), for the others: at the highest dose activity, negative = toxicity, actives largely listed as cytotoxic | actives 2% (n = 360,000);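 also: 0% = DMSO wells and -100% = cell-free medium wells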
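CellTiter-Glo luminescence after 48 h compound exposure at 37 degrees C of IDH1-knockdown HT-1080 cells in 5% FBS RPMI. %Activity scaled between DMSO wells and cell-free media wells, with curves fitted and assigned curve classes.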
* = called active by the depositor; [ ] = remark or other dose. The list is not random: actives were taken first. Their share in the collection is about 3.8%. Calls follow the shape of the dose curve; as a rule, active = well fitted curve in the direction sought with a large enough effect; inconclusive = small, poorly fitted or top-dose-only effect, or another doubt; inactive = no such curve, though single readings can be large; an effect the other way counts as inactive or inconclusive. Potency is read from the fitted curve at half-maximal effect.

For CC(=O)N1CCN(CC(=O)Nc2ccc(C)c(S(=O)(=O)N(C)C)c2)CC1 the results were TGFb SMAD3 inh -2%, ATXN viability inactive, ATXN2 expr inh -12%, HT1080-NT tox 23%, HepG2 tox -4% and HT1080 IDH1KD tx 19%.
Screening CC(C)(O)C#Cc1ccc(C(=O)Nc2ccc3c(c2)OCO3)s1 returned TGFb SMAD3 inh 0%, ATXN viability inactive, ATXN2 expr inh 5%, HT1080-NT tox inconclusive, HepG2 tox -3% and HT1080 IDH1KD tx 7.3µM*.
`Cc1ccc(NC(=O)COc2ccccc2CNC(C)(C)CC(C)(C)C)cc1` gave TGFb SMAD3 inh inconclusive, ATXN viability 22µM*, ATXN2 expr inh 25µM*, HT1080-NT tox inconclusive, HepG2 tox 11µM* and HT1080 IDH1KD tx inconclusive.
`Cn1c2ccccc2c(=O)c2c(=O)n(Cc3ccco3)c(-c3ccc(F)cc3)nc21` gave TGFb SMAD3 inh -13%, ATXN viability inactive, ATXN2 expr inh -18%, HT1080-NT tox -29%, HepG2 tox 20µM* and HT1080 IDH1KD tx inconclusive.
For O=C1S/C(=C/c2ccc(N3CCOCC3)o2)C(=O)N1Cc1ccc(F)cc1 the results were TGFb SMAD3 inh 53%, ATXN viability inactive, ATXN2 expr inh -25%, HT1080-NT tox 14%, HepG2 tox -20% and HT1080 IDH1KD tx 9%.
CC(C)(C)[C@H](NC(=O)c1ccc(N)c(Cl)c1)C(=O)N1CCC[C@@H]1C(=O)N[C@H](C#N)CC(=O)O was read as ATXN2 expr inh -2%[5.55 µM].
Screening CN(C)C1CCN(Cc2cc(COCc3ccccc3)c3cccnc3c2O)C1 (stereo not drawn) returned TGFb SMAD3 inh inconclusive, ATXN viability inconclusive, ATXN2 expr inh inconclusive and HepG2 tox -13%.
CC(C)c1cc2c(c(O)c1O)[C@@]13CCCC(C)(C)C1CC2OC3=O (stereo partly drawn) was read as TGFb SMAD3 inh 13µM*, ATXN viability inconclusive, ATXN2 expr inh inconclusive, HT1080-NT tox -29%, HepG2 tox -28% and HT1080 IDH1KD tx inconclusive.
COc1cccc(CCN2CCC(CNS(=O)(=O)c3cc(-c4cc(C)no4)ccc3C)CC2)c1 was read as TGFb SMAD3 inh 16µM*, ATXN viability inconclusive, HT1080-NT tox inconclusive, HepG2 tox -110% and HT1080 IDH1KD tx inconclusive.
For CCC1CCCCN1CC(=O)Nc1cc(C)nn1-c1nc(C)cc(C)n1 (stereo not drawn) the results were TGFb SMAD3 inh inconclusive, ATXN viability inactive, ATXN2 expr inh inconclusive, HT1080-NT tox 3.5µM*, HepG2 tox -33% and HT1080 IDH1KD tx 4.5µM*.
`COc1ccc(-c2ccc(C(=O)NCc3ccco3)c3occc23)c(C)c1` gave TGFb SMAD3 inh inconclusive, ATXN viability inactive, ATXN2 expr inh -8%, HT1080-NT tox inconclusive, HepG2 tox -20% and HT1080 IDH1KD tx inconclusive.
`NC(=S)N=Nc1c(O)n(Cc2ccc(F)cc2)c2ccccc12` gave TGFb SMAD3 inh -10%, ATXN viability inconclusive, ATXN2 expr inh inconclusive, HT1080-NT tox -25%, HepG2 tox -25% and HT1080 IDH1KD tx -29%.
CCCCc1c(-c2ccccc2OC)ncn1Cc1ccc(-c2ccccc2)cc1 was read as ATXN2 expr inh 25µM*, HT1080-NT tox inconclusive and HT1080 IDH1KD tx inconclusive.
`O=C(CN(c1cccc(C(F)(F)F)c1)S(=O)(=O)c1ccc(Cl)c([N+](=O)[O-])c1)NCc1ccc(F)cc1` gave TGFb SMAD3 inh inconclusive, ATXN viability 32µM*, ATXN2 expr inh inconclusive, HT1080-NT tox inconclusive, HepG2 tox -47% and HT1080 IDH1KD tx inconclusive.
`O=C(Nc1ccc2c(c1)OCO2)C(=O)c1c[nH]c2ccccc12` gave TGFb SMAD3 inh 5%, ATXN viability inconclusive, HT1080-NT tox inconclusive, HepG2 tox -19% and HT1080 IDH1KD tx inconclusive.
For CCC1C(=O)NCCN1Cc1ccc2c(c1)CN(Cc1ccc(F)c(OC)c1)CCO2 (stereo not drawn) the results were ATXN viability inactive.
For O=C(C[n+]1cccc(Br)c1)c1cccc([N+](=O)[O-])c1 the results were TGFb SMAD3 inh 38% and HepG2 tox 7%.
Screening CCOc1ccc(CCNC(=O)CN2C(=O)C(CC)Oc3ccccc32)cc1OCC (stereo not drawn) returned TGFb SMAD3 inh -17% and HepG2 tox -17%.
Screening O=C(NCCCCc1ccccc1)NC[C@@H]1CC[C@@H](Cc2ccc(-c3ccccc3)cc2)O1 returned TGFb SMAD3 inh inconclusive, ATXN viability inactive, ATXN2 expr inh 0%, HT1080-NT tox -16%, HepG2 tox -26% and HT1080 IDH1KD tx -21%.
Screening Cc1cc(C)cc(NC(=O)Cn2nnc(C(=O)NCc3ccc4c(c3)OCO4)c2N)c1 returned TGFb SMAD3 inh 1%, ATXN viability inactive, ATXN2 expr inh inconclusive, HT1080-NT tox 18µM*, HepG2 tox 2% and HT1080 IDH1KD tx inconclusive.
For NC(=O)C1(N2CCCCC2)CCN(CCCC(=O)c2ccc(F)cc2)CC1 the results were ATXN viability inactive and ATXN2 expr inh 2%.
Screening O=C(CSc1nc(-c2cccs2)cc(C(F)(F)F)n1)Nc1cc(OCC(F)(F)F)cc([N+](=O)[O-])c1 returned TGFb SMAD3 inh -5%, ATXN viability 16µM*, ATXN2 expr inh inconclusive, HT1080-NT tox inconclusive, HepG2 tox 19% and HT1080 IDH1KD tx 16µM*.
Screening CSc1cc(C)c(OCC(=O)Nc2ccc(NC(C)=O)cc2)c(C)c1 returned TGFb SMAD3 inh -10%, ATXN viability inactive, HT1080-NT tox -3%, HepG2 tox 0.2µM* and HT1080 IDH1KD tx -17%.
CCn1cc(CN2CCC(C(=O)Nc3ccc(Oc4ccccc4F)cc3)CC2)c(C)n1 was read as TGFb SMAD3 inh -7%, ATXN viability inactive, ATXN2 expr inh -17%, HT1080-NT tox -13%, HepG2 tox -27% and HT1080 IDH1KD tx inconclusive.
For Cc1c(CCC(=O)NCCCn2ccnc2)c(=O)oc2c(C)c3occ(C(C)(C)C)c3cc12 the results were TGFb SMAD3 inh inconclusive, ATXN viability inconclusive, ATXN2 expr inh inconclusive, HT1080-NT tox inconclusive, HepG2 tox -25% and HT1080 IDH1KD tx 18µM*.
Screening COc1cc(/C=C/c2cc(C(F)(F)F)[nH]c(=O)n2)cc(OC)c1OC returned TGFb SMAD3 inh inconclusive, ATXN viability inconclusive, ATXN2 expr inh inconclusive, HT1080-NT tox inconclusive, HepG2 tox -38% and HT1080 IDH1KD tx 29µM*.
